High-throughput results deposited in PubChem BioAssay by National Center for Advancing Translational Sciences (NCATS).
Rows were chosen to be rich in hits. Some 2% of all compounds tested hit in one or more screens of this group.
TR SRC2 fluor cs: counter-screen for TRb-SRC2 inhibitors: fluorescence interference; AID 1479; TRb/SRC2 Texas Red total fluorescence interference; 0.29% of 280,000 active; Potency, µM (top dose mostly 106 µM), for the others: at the highest dose fluorescence change, negative = quenching; active = well fitted curve in either direction with a large enough effect; inconclusive = small, poorly fitted or top-dose-only effect; also: potency is read from the fitted curve at half-maximal effect; % is scaled to controls: 0 for no effect and ±100 for the full control effect
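Flags fluorescent or light-absorbing compounds by total fluorescence, S + 2P, at 555 nm excitation and 632 nm emission. Mixture: 20 nM Texas Red SRC2 peptide, 0.6 uM human TRb LBD, 1 uM T3, 5% DMSO; compound exposure 5 h at ambient temperature.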
TRb SRC2 PPI: TRbeta-SRC2 interaction inhibition. TRbeta-SRC2 peptide binding, fluorescence polarization; receptor liganded with 1 µM T3. 0.065% of 280,000 active. Potency, µM (top dose mostly 106 µM), without a hit: at the top dose activity change, negative = inhibition, hits mostly inhibitors;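 also: potency is read from the fitted curve at half-maximal effect; plate controls were bound peptide for no effect and peptide without receptor for full effect; nearly all actives have a fitted effect of over 50% in size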
Target sequence (P10828 whole entry, looked up): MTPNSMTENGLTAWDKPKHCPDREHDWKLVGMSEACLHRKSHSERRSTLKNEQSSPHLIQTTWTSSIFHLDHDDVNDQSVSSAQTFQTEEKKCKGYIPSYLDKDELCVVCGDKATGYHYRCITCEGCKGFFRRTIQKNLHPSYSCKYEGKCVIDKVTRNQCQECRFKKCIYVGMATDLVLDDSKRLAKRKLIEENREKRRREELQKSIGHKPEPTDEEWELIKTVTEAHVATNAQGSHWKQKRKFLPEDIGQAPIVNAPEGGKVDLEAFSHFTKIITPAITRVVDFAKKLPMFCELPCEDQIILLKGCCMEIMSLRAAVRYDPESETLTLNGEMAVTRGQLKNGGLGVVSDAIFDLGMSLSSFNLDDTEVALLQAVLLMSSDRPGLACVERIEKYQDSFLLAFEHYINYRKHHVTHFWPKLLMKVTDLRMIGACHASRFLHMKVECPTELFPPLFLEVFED
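Polarization signal, normalized between peptide-alone and full complex controls, measured compound effects on T3-liganded human TRb LBD (0.6 uM) binding 20 nM Texas Red SRC2 peptide after 5 hr.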
FBPA coupling cs: inhibits coupling enzyme system, counter-screen for aldolase hits; coupling enzyme system counterscreen, AmpLite Red fluorescence; activity change, negative = inhibition, % at 58.2 µM, hits read low; 0.67% of 290,000 active; in the data active = activity change below about -30%; also: % is scaled to controls: 0 for no effect and ±100 for the full control effect
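Compounds tested against the coupling enzymes alone at 57.5 uM final; readout was AmpLite Red fluorescence (525/598 nm) after 20 min at RT.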
JMJD2E inh: inhibitors of human JMJD2E histone demethylase; B2RXH2; JMJD2E catalytic domain, FDH-coupled NADH fluorescence (FDH is formaldehyde dehydrogenase); Potency, µM (titrated, usually from 57.1 µM), inactives show at the top dose activity change, negative = inhibition, most hits filed as inhibitors; 1.6% of 230,000 active; AID 2147; active = well fitted inhibition curve with a large enough effect, not every such curve was filed as active; inconclusive = small, poorly fitted or top-dose-only effect, or another doubt; inactive = no such curve, though single readings can be large or run the other way;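 also: potency is read from the fitted curve at half-maximal effect; 0% = wells with enzyme and -100% = buffer wells without enzyme; nearly all actives have a fitted effect of over 50% in size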
Target sequence (B2RXH2 1-337 limits assumed): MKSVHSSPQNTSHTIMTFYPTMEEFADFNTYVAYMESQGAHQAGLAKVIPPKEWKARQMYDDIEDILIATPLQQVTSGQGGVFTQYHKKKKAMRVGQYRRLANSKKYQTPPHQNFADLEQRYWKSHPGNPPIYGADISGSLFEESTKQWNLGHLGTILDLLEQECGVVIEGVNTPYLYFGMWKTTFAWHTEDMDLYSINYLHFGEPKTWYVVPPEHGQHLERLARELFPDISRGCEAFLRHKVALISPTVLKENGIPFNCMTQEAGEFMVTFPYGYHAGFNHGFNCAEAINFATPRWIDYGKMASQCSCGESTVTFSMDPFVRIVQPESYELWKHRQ
HTT cytoprotect: Huntington cell model cytoprotection by ATP luminescence; PC12 HTT-Q103 induced, cytoprotection, ATP luminescence, 40 h; Potency, µM (series often up to 56.4 µM), without a hit: cytoprotection (ATP increase), actives largely listed as activators; 0.14% of 230,000 active; also: potency is read from the fitted curve at half-maximal effect; % of control where 0% means no effect; nearly all actives have a fitted effect of over 45% in size
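PC12 cells with ecdysone-inducible HTT exon 1 Q103-GFP, induced with 100 nM tebufenozide and co-treated with library compounds in a dose series (1536-well, 1500 cells/well). Cytoprotection read as ATP content by ATPlite luminescence.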
HttQ103 aggreg: inhibitors of mutant huntingtin aggregate formation in PC12 cells. PC12 HttQ103-GFP aggregates, Acumen cytometry, 40 h. Potency, µM (titrated, usually from 46.1 µM), for the others: top-dose activity change, negative = inhibition, actives largely listed as inhibitors. 1.1% of 220,000 active; also: potency is read from the fitted curve at half-maximal effect; % is scaled to controls: 0 for no effect and ±100 for the full control effect; nearly all actives have a fitted effect of over 60% in size
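PC12/HTTQ103-GFP, ecdysone-inducible; teb 100 nM; cpd qHTS titration; GFP aggregates read on laser cytometer, Ex 488/Em 500-530 nm.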
* hit, by the source's call; ? = inconclusive; . = no result given; ! = repeats disagree; [ ] = dose if it differs, or a comment. Unless noted, calls follow the shape of the dose curve; as a rule, active = well fitted curve in the direction sought with a large enough effect; inconclusive = small, poorly fitted or top-dose-only effect, or another doubt; inactive = no such curve, though single readings can be large; an effect the other way counts as inactive or inconclusive.

SMILES | TR SRC2 fluor cs | TRb SRC2 PPI | FBPA coupling cs | JMJD2E inh | HTT cytoprotect | HttQ103 aggreg
CCOc1ccc(-c2n[nH]c(C)c2-c2ccccc2OC)c(O)c1 | 1% | 12% | -12 | -3% | -10% | ?
Cc1ccccc1Nc1cc2ccccc2c(=O)[nH]1 | -5% | ? | -43* | ? | -5%[10 µM] | 27%
NCC1O[C@@H](OC2C(N)C[C@H](N)[C@@H](O[C@H]3OC(CO)C(O)C(N)C3O)C2O)C(N)C(O)C1O (some centres undefined) | -3% | -3% | -2 | 52% | -38% | .
O=C(N/N=C/c1ccc(-c2ccc([N+](=O)[O-])cc2)o1)[C@H]1C[C@@H]1c1ccccc1 | 0% | 2% | -10 | -1% | 3%[10 µM] | 4%[9.22 µM]
CCOC(=O)C1=C(SCC(=O)Nc2ccccc2)NC(=O)C(C#N)C12CCCCC2 (centres undefined) | 0% | -3% | 0 | -6% | -3% | 16%
Cc1cccc(-n2nnnc2S(C)(=O)=O)c1 | -3% | 8% | . | . | . | .
COc1ccc([C@H]2c3cc(OC)c(OC)cc3C[C@@H](C)[C@@H]2C)cc1OC | 0% | 1% | 4 | -3% | -40% | .
CCC(=O)C1=C(O)C(c2cccc(Oc3ccccc3)c2)CCC1=O (centres undefined) | 1% | -10% | 4 | -7% | -6% | 10µM*
O=C(c1ccc(CS(=O)(=O)c2c(Cl)cccc2Cl)o1)N1CCN(c2ccccc2)CC1 | 6.3µM*[quencher] | -24% | . | . | . | .
Cc1[nH]c2c(C)cccc2c1CCNC(=O)c1ccc2c(c1[N+](=O)[O-])C(=O)c1ccccc1C2=O | 1% | 6% | -31* | 13% | -13% | 0%
COc1ccc(CNC(=O)c2c(C)oc3c2C(=O)c2ccccc2C3=O)cc1 | -2% | 8% | -45* | -13% | . | ?
CCOC(=O)c1c(-c2ccc(OC)cc2)nc2nonc2c1N | -2% | -4% | 2 | -6% | 0.71µM* | ?
COc1cccc(NC(=O)c2sc3nc(C)c(C(=O)Nc4ccc(C)cc4C)c(-c4cccs4)c3c2N)c1 | -1% | 2% | . | . | . | .
Cc1ccc(/C=N/NC(=O)c2c(C)nc3ccc(Br)cn23)cc1 | . | . | 0 | . | . | .
C/C(CC(=O)Nc1ccc(Cl)c(C(F)(F)F)c1)=N\NC(=O)c1ccccc1O | 0% | 12% | 1 | ? | -4%[10 µM] | 16µM*
Cc1ncc(CO)c(/C=N/NC(=O)c2cc(Br)ccc2O)c1O | -6% | 9% | 7 | ? | -132% | ?
NNc1ncnc2c1cnn2-c1ccccc1 | -2% | -12% | -4 | ? | -35% | 22µM*
CC(=O)N1CCC2(CC1)OC(=O)C(C)=C2C(=O)Nc1cc(C)ccc1C | -5% | 2% | . | . | . | .
CN(C)CCOC(=O)[C@@H](c1ccccc1)C1(O)CCCC1 | -2% | 1% | 0 | 1%[25.5 µM] | 5.6µM* | 1%
O=C(N/N=C/c1ccc(O)cc1O)/C(=C/c1ccccc1)CCO | -3% | 7% | 3 | 16µM* | 14%[1.9 µM] | ?
O=C(Nc1ccccc1C(F)(F)F)N1CCCCCC1 | 2% | -11% | 5 | 0% | 6% | 2%
Cc1ccc2[nH]c3c(=O)n(CC(=O)Nc4ccc(Br)cc4C)ncc3c2c1 | -3% | 5% | . | . | . | .
Cc1nc(Nc2ccc(Cl)c(Cl)c2)sc1C(=O)Nc1ccccc1 | -1%[53 µM] | -4%[53 µM] | 0 | ? | 1%[10 µM] | 25µM*
COc1ccc(C2C=C3CNS(=O)(=O)C3CC2OC(=O)c2ccc(C(F)(F)F)cc2)cc1 (centres undefined) | -2% | 0% | -11 | . | . | .
Cc1cc2cc(CNC(=O)c3ccc(S(=O)(=O)N(C)C)cc3)ccc2n1C | 2% | 3% | -10 | -4% | -6%[10 µM] | -8%
SMILES | TR SRC2 fluor cs | TRb SRC2 PPI | FBPA coupling cs | JMJD2E inh | HTT cytoprotect | HttQ103 aggreg
CCn1c(N)nc2c1c(=O)n(C)c(=O)n2C | -1% | -8% | 2 | 11% | -6% | -20%
CS(=O)(=O)c1ccccc1C(=O)Nc1ccc(-c2nc3ccccc3[nH]2)cc1 | . | . | -1 | . | . | .
CCOC(=O)c1cccc(NC(=O)c2ccc3nc(Cc4ccccc4)oc3c2)c1 | 0% | 9% | . | . | . | .
CCOc1ccc(N2C(=O)Nc3ccccc3C2(O)C(=O)NCc2ccc(F)cc2)cc1 (centres undefined) | -1% | -1% | 3 | -4% | 7% | 9%
O=C(NCCCN1CCCCCC1)C(c1ccccc1)C1CCCCC1 (centres undefined) | -3% | 0% | . | . | -35% | .
NC(=O)c1c(-c2cccs2)csc1N | 2% | 2% | -45* | ? | 11%[0.074 µM] | -23%
O=c1ccc(N=Nc2ccccc2)ccc1O | -4% | -2% | 5 | 5.6µM* | -55%[10 µM] | -33%[9.22 µM]
COc1ccc(C(=O)NC(=S)N(Cc2ccccc2)Cc2ccccc2)cc1 | -2% | -8% | 6 | 0% | 12% | 10µM*
N=c1n(CCN2CCOCC2)c2ccccc2n1CC(=O)c1ccc(Cl)c(Cl)c1 | 1% | -2% | -31* | 7% | -10% | 4%
O=C(CSc1nc2ccc(NC(=O)CSc3nnnn3Cc3ccccc3)cc2s1)Nc1ccccc1 | -4% | 9% | -3 | -17% | 11%[10 µM] | 10%
CCn1c2c(c(=O)n3ncc(C(=O)Nc4ccc(F)cc4Cl)c13)CN(Cc1ccc(OC)cc1)CC2 | -2% | 7% | . | . | . | .
Nc1ncnc(Sc2ncccn2)c1[N+](=O)[O-] | -2% | 2% | -3 | ? | 21%[10 µM] | 5µM*
Cc1ccccc1OCC(=O)N/N=C/c1cccc(Oc2ccc([N+](=O)[O-])cc2[N+](=O)[O-])c1 | 2% | -11% | -49* | 2% | 6%[10 µM] | -16%
O=C(O)C1Nc2c(C(=O)N3CCOCC3)cccc2C2C=CCC12 (centres undefined) | 20% | -6% | -34* | ? | -7% | 1%
Cc1ccc(-c2nnc(Nc3cccc(Cl)c3)c3ccccc23)cc1S(=O)(=O)N1CCCCC1 | -5% | -1% | . | . | . | .
O=C(c1cccc(F)c1)N1CCC2(CCCN(Cc3cc(C(F)(F)F)cc(C(F)(F)F)c3)C2)CC1 | . | . | -6 | . | -4% | .
COc1cnc(-c2ccccn2)nc1NC(C)C | -3% | -2% | -36* | -117% | -138% | -20%
COc1ccc2c(c1)c(C(=O)N/N=C/c1cccc(O)c1)c(C)n2C | -2% | 6% | -4 | 0% | -6%[10 µM] | 11%
Cc1ccc2cc(C3C(C#N)=C(N)Oc4c3ccc3cccnc43)c(=O)[nH]c2c1 (centres undefined) | -6% | ? | -39* | ? | -58% | 2.5µM*
Cc1ccc(-c2noc(CSc3nnc(C)n3-c3ccc(C)cc3)n2)cc1 | 0.11µM*[quencher] | -25%[53 µM] | . | . | . | .
O=c1c(O)c(-c2ccc(O)cc2)oc2ccc(O)cc12 | -8% | 6% | 1 | ? | 28%[1.9 µM] | .
CSc1nsc(/C=C/Nc2ccc(C(=O)O)cc2)c1C#N | -1% | 4% | -13 | 22µM* | 1% | 21%
